From PubChem BioAssay (NCI)
The panel holds about 83,000 compounds, 20% with a hit somewhere; the sample as a whole holds those more often.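 Negative percent growth values reflect cell death: -40 means 40% of the cells present at the start died, and -100 means all died.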 Active and inactive are the calls of the source. The calls were made as follows: active = growth percent below 10; inactive = the rest.

Columns and labels:
Assay in all cases: NCI-60 one-dose screen, 48 h (100 = growth as untreated, 0 = no growth, -100 = all killed)
Details in all cases: 10 µM unless noted
SR leukemia = system: SR leukemia
RPMI-8226 leukemia = system: RPMI-8226 leukemia
OVCAR-8 ovarian = system: OVCAR-8 ovarian
OVCAR-5 ovarian = system: OVCAR-5 ovarian
SK-OV-3 ovarian = system: SK-OV-3 ovarian
IGROV1 ovarian = system: IGROV1 ovarian
OVCAR-3 ovarian = system: OVCAR-3 ovarian
HS 578T breast = system: HS 578T breast
NCI/ADR-RES ovarian = system: NCI/ADR-RES ovarian

Measured: growth

NCCCNc1nc2ccccc2c2c(=O)c3cc(Cl)ccc3sc12
inactive: SK-OV-3 ovarian 77.6% | HS 578T breast 43%
active: SR leukemia -44.3% | RPMI-8226 leukemia -37.9% | OVCAR-8 ovarian -48.4% | OVCAR-5 ovarian -11.5% | IGROV1 ovarian -1.46% | OVCAR-3 ovarian -60% | NCI/ADR-RES ovarian -4.11%

COc1nc(/C=C\Nc2ccc3c(c2)OCCOCCOCCOCCO3)nc(OC)n1
inactive: SR leukemia 119% | RPMI-8226 leukemia 94.3% | OVCAR-8 ovarian 108% | OVCAR-5 ovarian 98.3% | SK-OV-3 ovarian 106% | IGROV1 ovarian 97.2% | OVCAR-3 ovarian 99.2% | NCI/ADR-RES ovarian 93.7%

Nc1ncnc2c1N=C(c1ccc(F)cc1)CC(c1cccc(Nc3ccnc4cc(Cl)ccc34)c1)N2 (stereo not drawn)
active: SR leukemia 0.875%
inactive: RPMI-8226 leukemia 25.9% | OVCAR-8 ovarian 82.2% | OVCAR-5 ovarian 107% | SK-OV-3 ovarian 98.9% | IGROV1 ovarian 74.3% | OVCAR-3 ovarian 88.9% | HS 578T breast 68.3% | NCI/ADR-RES ovarian 78.2%

COc1c2c(cc3c1C(=O)N[C@@H]1[C@@H](O)[C@@H](O)[C@H](O)C[C@@H]31)OCCO2
inactive: SR leukemia 92.1% | RPMI-8226 leukemia 102% | OVCAR-8 ovarian 100% | OVCAR-5 ovarian 105% | SK-OV-3 ovarian 98.6% | IGROV1 ovarian 109% | OVCAR-3 ovarian 104% | HS 578T breast 96.2% | NCI/ADR-RES ovarian 113%

O=c1cc(CNc2cc(F)cc(F)c2)c2ccc(I)cc2[nH]1
inactive: RPMI-8226 leukemia 15.8% | OVCAR-8 ovarian 53.5% | OVCAR-5 ovarian 64.3% | SK-OV-3 ovarian 39% | IGROV1 ovarian 45.9% | OVCAR-3 ovarian 11.2% | HS 578T breast 19.9% | NCI/ADR-RES ovarian 26.3%
active: SR leukemia -0.446%

COc1ccc(Cl)cc1Nc1nc(C(F)(F)F)ccc1C(=O)N/N=C/c1ccc([N+](=O)[O-])cc1
active: SR leukemia 0.718% | RPMI-8226 leukemia -49.7% | OVCAR-8 ovarian 9.77% | OVCAR-5 ovarian 4.96% | IGROV1 ovarian -0.273% | OVCAR-3 ovarian -1% | HS 578T breast 3.18% | NCI/ADR-RES ovarian 2.09%
inactive: SK-OV-3 ovarian 14.5%

CC(O)Cc1c[nH]c(=O)[nH]c1=O (stereo not drawn)
inactive: SR leukemia 93.8% | RPMI-8226 leukemia 117% | OVCAR-8 ovarian 92% | OVCAR-5 ovarian 109% | SK-OV-3 ovarian 29.3% | IGROV1 ovarian 116% | OVCAR-3 ovarian 99% | HS 578T breast 103% | NCI/ADR-RES ovarian 104%

COC(=O)Cn1c2c(c3c(OC)cccc31)C(=O)c1ccccc1-2
inactive: SR leukemia 84.8% | RPMI-8226 leukemia 85.3% | OVCAR-8 ovarian 107% | OVCAR-5 ovarian 81.1% | SK-OV-3 ovarian 96.9% | IGROV1 ovarian 110% | OVCAR-3 ovarian 116% | HS 578T breast 97.2% | NCI/ADR-RES ovarian 95.5%

COc1cc2ncnc(Nc3ccc(S(=O)(=O)Nc4nccs4)cc3)c2cc1OCCCN1CCCC1
inactive: SR leukemia 99.1% | RPMI-8226 leukemia 107% | OVCAR-8 ovarian 99.7% | OVCAR-5 ovarian 109% | SK-OV-3 ovarian 98.6% | IGROV1 ovarian 110% | HS 578T breast 110% | NCI/ADR-RES ovarian 108%

CN1CC(c2ccc(Br)cc2)C(C(=O)c2ccc(Br)cc2)C12C(=O)Nc1ccccc12 (stereo not drawn)
inactive: SR leukemia 68.1% | RPMI-8226 leukemia 62.3% | OVCAR-8 ovarian 83.8% | OVCAR-5 ovarian 82.1% | SK-OV-3 ovarian 80.8% | IGROV1 ovarian 62.6% | OVCAR-3 ovarian 79.3% | HS 578T breast 89.3% | NCI/ADR-RES ovarian 58.9%

O=C(O)c1cn(C2CC2)c2cc(N3CCN(C(=O)N4CCOCC4)CC3)c(F)cc2c1=O
inactive: SR leukemia 116% | RPMI-8226 leukemia 108% | OVCAR-8 ovarian 104% | OVCAR-5 ovarian 104% | SK-OV-3 ovarian 100% | IGROV1 ovarian 94% | OVCAR-3 ovarian 109% | HS 578T breast 119% | NCI/ADR-RES ovarian 105%

N#Cc1c(-c2cccc(Cl)c2)cc(-c2cccnc2)[nH]c1=O
inactive: SR leukemia 21.9% | RPMI-8226 leukemia 88.8% | OVCAR-8 ovarian 98.1% | OVCAR-5 ovarian 98.4% | SK-OV-3 ovarian 90.7% | OVCAR-3 ovarian 47.2% | HS 578T breast 62.7% | NCI/ADR-RES ovarian 80.3%

Cc1ccc2cnc(N)c(C#Cc3cc(C(=O)Nc4ccc(CN5CCN(C)CC5)c(C(F)(F)F)c4)cnc3C)c2c1
inactive: OVCAR-8 ovarian 48.4% | SK-OV-3 ovarian 50.5% | IGROV1 ovarian 11% | OVCAR-3 ovarian 32.4% | NCI/ADR-RES ovarian 22.8%
active: SR leukemia -36.1% | RPMI-8226 leukemia -40.6% | OVCAR-5 ovarian -59.1% | HS 578T breast -12.4%

COc1cc2c(cc1OCCCN1CCN(C(=S)SCCC(C#N)(c3ccccc3)c3ccccc3)CC1)N=C[C@@H]1CCCN1C2=O
inactive: NCI/ADR-RES ovarian 22.3%
active: SR leukemia -37.6% | RPMI-8226 leukemia -19.3% | OVCAR-8 ovarian -0.777% | OVCAR-5 ovarian -46.2% | SK-OV-3 ovarian -7.04% | IGROV1 ovarian -89.4% | HS 578T breast -54.4%

CSc1nc2ccc(C)cc2cc1/C=C1/C=C(c2ccccc2)NC1=O
inactive: SR leukemia 10.1% | RPMI-8226 leukemia 57.3% | OVCAR-8 ovarian 55.5% | OVCAR-5 ovarian 63.9% | SK-OV-3 ovarian 76.2% | IGROV1 ovarian 25.6% | HS 578T breast 28.9% | NCI/ADR-RES ovarian 51.6%
active: OVCAR-3 ovarian 6.24%

CCOC(=O)c1cnn(CC(C)O)c1NC(=O)NCc1cccc(F)c1 (stereo not drawn)
inactive: SR leukemia 92.1% | RPMI-8226 leukemia 90.3% | OVCAR-8 ovarian 106% | OVCAR-5 ovarian 107% | SK-OV-3 ovarian 101% | IGROV1 ovarian 95.5% | OVCAR-3 ovarian 107% | HS 578T breast 103% | NCI/ADR-RES ovarian 96.9%

CC(=O)O[C@H]1CC[C@]2(C)[C@H]3CC=C4[C@@H]5CC(C)(C)CC[C@]5(C(=O)N5CCN(CCC#N)CC5)CC[C@@]4(C)[C@]3(C)CC[C@H]2C1(C)C
inactive: SR leukemia 13.7% | RPMI-8226 leukemia 13.3% | OVCAR-8 ovarian 29.6% | OVCAR-5 ovarian 70.6% | SK-OV-3 ovarian 60.6% | IGROV1 ovarian 39.1% | HS 578T breast 61.2% | NCI/ADR-RES ovarian 48.8%
active: OVCAR-3 ovarian -9.23%

CC(=O)c1ccc(-n2cc(CN3CCN(c4cc5c(cc4F)c(=O)c(C(=O)O)cn5C4CC4)CC3)nn2)cc1
inactive: SR leukemia 99.6% | RPMI-8226 leukemia 47.9% | OVCAR-8 ovarian 95.1% | OVCAR-5 ovarian 103% | SK-OV-3 ovarian 84.9% | IGROV1 ovarian 75.3% | OVCAR-3 ovarian 90.4% | HS 578T breast 80.6% | NCI/ADR-RES ovarian 87.9%
